Results filed as inconclusive are left out. Activity calls are given as the source filed them. Calls follow the shape of the dose curve; as a rule, active = well fitted cell-killing curve with a large enough effect; inconclusive = small, poorly fitted or top-dose-only effect, or effect the other way; inactive = flat fitted curve, though single readings scatter. Where a SMILES comes first, the peptide text is derived from it. The star is where a group is joined. AFC = O=c1cc(C(F)(F)F)c2ccc(N*)cc2o1
Columns and labels:
Experiment in all cases: Primary qHTS to identify gynecologic anti-cancer compounds using libraries of approved drugs and bioactive compounds (AID 1345084); also: nearly all actives have a fitted effect of over 55% in size
C33A = details: Gynecologic cancer cell panel viability, ATPlite luminescence, 48 h; series mostly up to 57.5 µM
Method in brief: (§1)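 ATP-based viability (ATPlite), 1,000 cells/well, 16 h pre-incubation, 48 h compound at 37 C, 5% CO2, 15 min RT before read.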

CAOV3 = details: Gynecologic cancer cell panel viability, ATPlite luminescence, 48 h; series mostly up to 57.5 µM
Method in brief: as §1

CASKI = details: Gynecologic cancer cell panel viability, ATPlite luminescence, 48 h; series mostly up to 57.5 µM
Method in brief: as §1

Es-2 = details: Gynecologic cancer cell panel viability, ATPlite luminescence, 48 h; series mostly up to 57.5 µM
Method in brief: as §1

HeLa = details: Gynecologic cancer cell panel viability, ATPlite luminescence, 48 h; series mostly up to 57.5 µM
Method in brief: as §1

Hek293T = details: Gynecologic cancer cell panel viability, ATPlite luminescence, 48 h, control line for the selectivity index; series mostly up to 57.5 µM
Method in brief: as §1

JEG-3 = details: Gynecologic cancer cell panel viability, ATPlite luminescence, 48 h; series mostly up to 57.5 µM
Method in brief: as §1

OV90 = details: Gynecologic cancer cell panel viability, ATPlite luminescence, 48 h; series mostly up to 57.5 µM
Method in brief: as §1

PA-1 = details: Gynecologic cancer cell panel viability, ATPlite luminescence, 48 h; series mostly up to 57.5 µM
Method in brief: as §1

SKOV3 = details: Gynecologic cancer cell panel viability, ATPlite luminescence, 48 h; series mostly up to 57.5 µM
Method in brief: as §1

Tov-21-G = details: Gynecologic cancer cell panel viability, ATPlite luminescence, 48 h; series mostly up to 57.5 µM
Method in brief: as §1

Tov112D = details: Gynecologic cancer cell panel viability, ATPlite luminescence, 48 h; series mostly up to 57.5 µM
Method in brief: as §1
% is scaled to controls: 0 for no effect and ±100 for the full control effect.

CC1(C)CCCC2(C)C1C(O)C=C(CO)C2(O)CO (stereo not given)
inactive: Potency (C33A) | Potency (CAOV3) | Potency (CASKI) | Potency (Es-2) | Potency (HeLa) | Potency (Hek293T) | Potency (JEG-3) | Potency (OV90) | Potency (PA-1) | Potency (SKOV3) | Potency (Tov-21-G) | Potency (Tov112D)

OC[C@H]1O[C@@H](OC[C@H]2O[C@@H](OC/C=C/c3ccccc3)[C@H](O)[C@@H](O)[C@@H]2O)[C@@H](O)[C@@H]1O
inactive: Potency (C33A) | Potency (CAOV3) | Potency (CASKI) | Potency (Es-2) | Potency (HeLa) | Potency (Hek293T) | Potency (JEG-3) | Potency (OV90) | Potency (PA-1) | Potency (SKOV3) | Potency (Tov-21-G) | Potency (Tov112D)

CO[C@H]1/C=C\O[C@@]2(C)Oc3c(C)c(O)c4c(O)c(c5c(nc6cc(C)ccn65)c4c3C2=O)NC(=O)/C(C)=C\C=C/[C@H](C)[C@H](O)[C@@H](C)[C@@H](O)[C@@H](C)[C@H](OC(C)=O)[C@@H]1C
inactive: Potency (C33A) | Potency (CAOV3) | Potency (CASKI) | Potency (Es-2) | Potency (HeLa) | Potency (Hek293T) | Potency (JEG-3) | Potency (OV90) | Potency (PA-1) | Potency (SKOV3) | Potency (Tov-21-G) | Potency (Tov112D)

CC(=O)N[C@@H](Cc1c[nH]c2ccccc12)C(=O)N[C@@H](CCC(=O)O)C(=O)N[C@@H](Cc1cnc[nH]1)C(=O)N[C@@H](CC(=O)O)C(=O)Nc1ccc2c(C(F)(F)F)cc(=O)oc2c1 (Ac-WEHD-{AFC})
inactive: Potency (C33A) | Potency (CAOV3) | Potency (CASKI) | Potency (Es-2) | Potency (HeLa) | Potency (Hek293T) | Potency (JEG-3) | Potency (OV90) | Potency (PA-1) | Potency (SKOV3) | Potency (Tov-21-G) | Potency (Tov112D)

CCC(C)C(=O)O[C@H]1CCC=C2C=C[C@H](C)[C@H](CC[C@@H](O)C[C@@H](O)CC(=O)O)[C@H]21 (stereo not given in full)
inactive: Potency (C33A) | Potency (CAOV3) | Potency (CASKI) | Potency (Es-2) | Potency (HeLa) | Potency (Hek293T) | Potency (JEG-3) | Potency (OV90) | Potency (PA-1) | Potency (SKOV3) | Potency (Tov-21-G) | Potency (Tov112D)

CC1(C)CC[C@]2(C(=O)O[C@@H]3O[C@H](CO[C@@H]4O[C@H](CO)[C@@H](O)[C@H](O)[C@H]4O[C@@H]4O[C@H](CO)[C@@H](O)[C@H](O)[C@H]4O)[C@@H](O)[C@H](O[C@@H]4O[C@H](CO)[C@@H](O)[C@H](O)[C@H]4O)[C@H]3O)CC[C@]3(C)C(=CCC4[C@@]5(C)CC[C@@H](O)[C@@](C)(C(=O)O[C@@H]6O[C@H](CO)[C@@H](O)[C@H](O)[C@H]6O)C5CC[C@]43C)[C@@H]2C1 (stereo not given in full)
inactive: activity change, negative = cytotoxicity (C33A) -23% [at 6.55 µM] | activity change, negative = cytotoxicity (CAOV3) 2.18% [at 6.55 µM] | activity change, negative = cytotoxicity (CASKI) -2.18% [at 6.55 µM] | activity change, negative = cytotoxicity (Es-2) 0.72% [at 6.55 µM] | activity change, negative = cytotoxicity (HeLa) 5.19% [at 6.55 µM] | activity change, negative = cytotoxicity (Hek293T) 16.4% [at 6.55 µM] | activity change, negative = cytotoxicity (JEG-3) -0.894% [at 6.55 µM] | activity change, negative = cytotoxicity (OV90) -0.699% [at 6.55 µM] | activity change, negative = cytotoxicity (PA-1) 5.56% [at 6.55 µM] | activity change, negative = cytotoxicity (SKOV3) -6.61% [at 6.55 µM] | activity change, negative = cytotoxicity (Tov-21-G) -1.95% [at 6.55 µM] | activity change, negative = cytotoxicity (Tov112D) -1.22% [at 6.55 µM]

NC1CCCCN(c2c(F)cc3c(=O)c(C(=O)O)cn(C4CC4)c3c2Cl)C1 (stereo not given)
inactive: Potency (C33A) | Potency (CAOV3) | Potency (CASKI) | Potency (Es-2) | Potency (HeLa) | Potency (Hek293T) | Potency (JEG-3) | Potency (OV90) | Potency (PA-1) | Potency (SKOV3) | Potency (Tov-21-G) | Potency (Tov112D)

COc1ccccc1Oc1ccc(N(Cc2cccnc2)S(=O)(=O)CC(F)(F)F)cc1
inactive: Potency (C33A) | Potency (CAOV3) | Potency (CASKI) | Potency (Es-2) | Potency (HeLa) | Potency (Hek293T) | Potency (JEG-3) | Potency (OV90) | Potency (PA-1) | Potency (SKOV3) | Potency (Tov-21-G) | Potency (Tov112D)

COc1ccc(-c2nc(-c3ccc(-c4cccc(Cl)c4)o3)[nH]c2-c2ccc(OC)cc2)cc1
inactive: Potency (C33A) | Potency (CAOV3) | Potency (CASKI) | Potency (Es-2) | Potency (HeLa) | Potency (Hek293T) | Potency (JEG-3) | Potency (OV90) | Potency (PA-1) | Potency (SKOV3) | Potency (Tov-21-G) | Potency (Tov112D)

C/C(=C\CCC(C)CCO)C(=O)O[C@@H]1[C@@H](O)[C@H](OC2OC=C(C(=O)O)C3CCC(C)(O)C23)O[C@H](CO)[C@H]1O (stereo not given in full)
inactive: Potency (C33A) | Potency (CAOV3) | Potency (CASKI) | Potency (Es-2) | Potency (HeLa) | Potency (Hek293T) | Potency (JEG-3) | Potency (OV90) | Potency (PA-1) | Potency (SKOV3) | Potency (Tov-21-G) | Potency (Tov112D)

CC1(O)CCCC2(C)C1CCC13CC(CO)C(CCC12)C3 (stereo not given)
inactive: Potency (C33A) | Potency (CAOV3) | Potency (CASKI) | Potency (Es-2) | Potency (HeLa) | Potency (Hek293T) | Potency (JEG-3) | Potency (OV90) | Potency (PA-1) | Potency (SKOV3) | Potency (Tov-21-G) | Potency (Tov112D)

CC(=O)CCC1=C(C)C(O[C@@H]2O[C@H](CO)[C@@H](O)[C@H](O)[C@H]2O)C(O)CC1(C)C (stereo not given in full)
inactive: Potency (C33A) | Potency (CAOV3) | Potency (CASKI) | Potency (Es-2) | Potency (HeLa) | Potency (Hek293T) | Potency (JEG-3) | Potency (OV90) | Potency (PA-1) | Potency (SKOV3) | Potency (Tov-21-G) | Potency (Tov112D)

C=C(C)C1CCC2(C(=O)O)CCC3(C(=O)O)C(CCC4C5(C)CCC(O)C(C)(C(=O)O)C5CCC43C)C12 (stereo not given)
inactive: Potency (C33A) | Potency (CAOV3) | Potency (CASKI) | Potency (Es-2) | Potency (HeLa) | Potency (Hek293T) | Potency (JEG-3) | Potency (OV90) | Potency (PA-1) | Potency (SKOV3) | Potency (Tov-21-G) | Potency (Tov112D)

CC(=O)O[C@@H]1c2c3c(cc(O)c2C(=O)O[C@@H]1C)O[C@@]1(C)[C@@H](O)C[C@H]2C(C)(C)C(=O)C=C[C@]2(C)[C@@H]1C3
inactive: Potency (C33A) | Potency (CAOV3) | Potency (CASKI) | Potency (Es-2) | Potency (HeLa) | Potency (Hek293T) | Potency (JEG-3) | Potency (OV90) | Potency (PA-1) | Potency (SKOV3) | Potency (Tov-21-G) | Potency (Tov112D)

CC(C)=CCC/C(C)=C/Cc1ccc(O)c(C2OC(=O)c3cc(C(=O)O)cc(O)c32)c1O (stereo not given)
inactive: Potency (C33A) | Potency (CAOV3) | Potency (CASKI) | Potency (Es-2) | Potency (HeLa) | Potency (Hek293T) | Potency (JEG-3) | Potency (OV90) | Potency (PA-1) | Potency (SKOV3) | Potency (Tov-21-G) | Potency (Tov112D)

Source: PubChem BioAssay (NCATS)
